Among the targets are RELARELA (p65 homodimer) (Homo sapiens, UniProt Q04206 1-307); p50p50 homodimer (Homo sapiens, UniProt P19838 7-356); RELB subunit;p50 subunit (Homo sapiens;Homo sapiens, UniProt Q01201;P19838 120-401;7-356).
Assay in all cases: protein binding microarray; high values mean tight binding
Settings in all cases: dsDNA, one strand shown

A further assay deals with T1, p52p52 homodimer (Homo sapiens, UniProt Q00653 4-332).
T1 sequence: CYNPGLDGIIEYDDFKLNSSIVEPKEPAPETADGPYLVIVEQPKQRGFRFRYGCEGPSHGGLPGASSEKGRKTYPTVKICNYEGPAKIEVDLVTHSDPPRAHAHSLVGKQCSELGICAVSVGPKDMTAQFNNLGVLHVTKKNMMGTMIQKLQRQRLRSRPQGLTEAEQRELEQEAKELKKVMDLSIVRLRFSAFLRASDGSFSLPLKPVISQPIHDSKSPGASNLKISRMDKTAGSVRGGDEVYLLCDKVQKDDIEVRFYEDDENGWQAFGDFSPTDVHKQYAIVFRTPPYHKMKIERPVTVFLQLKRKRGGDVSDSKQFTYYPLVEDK

The target of assay [1] is RELA (p65) subunit of heterodimer;p50 subunit (Homo sapiens;Homo sapiens, UniProt Q04206;P19838 1-307;7-356).
Sequence of RELA (p65) subunit of heterodimer;p50 subunit (Q04206 1-307, chain 1 of 2): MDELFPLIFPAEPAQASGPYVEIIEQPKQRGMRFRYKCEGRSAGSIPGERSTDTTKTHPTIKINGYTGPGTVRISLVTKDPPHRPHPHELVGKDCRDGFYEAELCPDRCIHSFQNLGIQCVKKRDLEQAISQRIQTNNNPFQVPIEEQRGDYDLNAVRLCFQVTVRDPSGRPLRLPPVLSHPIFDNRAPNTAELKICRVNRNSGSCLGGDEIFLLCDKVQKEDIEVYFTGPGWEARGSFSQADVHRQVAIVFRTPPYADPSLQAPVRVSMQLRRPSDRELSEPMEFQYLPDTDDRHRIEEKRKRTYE
Sequence of RELA (p65) subunit of heterodimer;p50 subunit (P19838 7-356, chain 2 of 2): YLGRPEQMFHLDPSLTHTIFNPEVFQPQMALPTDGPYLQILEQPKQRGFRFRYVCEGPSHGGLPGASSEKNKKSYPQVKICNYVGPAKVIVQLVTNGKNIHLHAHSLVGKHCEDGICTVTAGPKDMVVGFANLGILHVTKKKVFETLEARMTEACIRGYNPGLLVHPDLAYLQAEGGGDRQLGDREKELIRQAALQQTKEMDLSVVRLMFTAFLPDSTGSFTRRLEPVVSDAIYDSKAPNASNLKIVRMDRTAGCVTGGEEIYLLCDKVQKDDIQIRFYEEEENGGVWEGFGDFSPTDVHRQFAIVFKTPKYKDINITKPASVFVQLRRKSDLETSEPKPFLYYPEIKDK
The target of assay [2] is RELA (p65) subunit of heterodimer;p52 subunit (Homo sapiens;Homo sapiens, UniProt Q04206;Q00653 1-307;4-332).
The target of a further assay is T2, RELB subunit;p52 subunit (Homo sapiens;Homo sapiens, UniProt Q01201;Q00653 120-401;4-332).
T2 sequence 1: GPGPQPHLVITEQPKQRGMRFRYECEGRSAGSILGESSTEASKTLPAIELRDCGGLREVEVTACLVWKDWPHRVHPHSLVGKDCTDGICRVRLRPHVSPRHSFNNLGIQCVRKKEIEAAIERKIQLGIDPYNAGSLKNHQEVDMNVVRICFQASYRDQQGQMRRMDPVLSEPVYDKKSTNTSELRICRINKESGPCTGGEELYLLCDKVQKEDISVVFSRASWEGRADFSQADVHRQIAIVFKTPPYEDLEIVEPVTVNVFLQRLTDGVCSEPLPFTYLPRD
T2 sequence 2: T1 sequence

Assay [3] addresses C-Rel subunit;p50 subunit (Homo sapiens;Homo sapiens, UniProt Q04864;P19838 1-285;7-356).
Assay [4] concerns the target T3, C-Rel subunit;p52 subunit (Homo sapiens;Homo sapiens, UniProt Q04864;Q00653 1-285;4-332).
T3 sequence 1: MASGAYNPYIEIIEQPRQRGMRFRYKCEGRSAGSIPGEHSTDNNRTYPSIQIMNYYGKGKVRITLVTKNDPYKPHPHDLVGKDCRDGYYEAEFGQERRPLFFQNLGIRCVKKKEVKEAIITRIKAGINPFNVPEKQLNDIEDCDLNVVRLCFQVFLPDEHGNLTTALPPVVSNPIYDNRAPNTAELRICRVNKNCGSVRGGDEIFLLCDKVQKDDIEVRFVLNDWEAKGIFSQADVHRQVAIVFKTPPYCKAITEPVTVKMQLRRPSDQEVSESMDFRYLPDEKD
T3 sequence 2: T1 sequence

Sequence of p50p50 homodimer (P19838 7-356): as the sequence (P19838 7-356, chain 2 of 2) above
Sequence of RELARELA (p65 homodimer) (Q04206 1-307): as the sequence (Q04206 1-307, chain 1 of 2) above

CGGAATCCCCT: the binding signal is 2.17 z-score with RELARELA (p65 homodimer); 1.6 z-score with p50p50 homodimer; 2.39 z-score with p52p52 homodimer; 2.3 z-score in assay [1]; 2.13 z-score in assay [2]; 2.43 z-score with RELB subunit;p50 subunit. Besides, the binding signal in the assay with RELB subunit;p52 subunit was 2.22 z-score; in [3], 1.83 z-score; in assay [4], 2.31 z-score.
CAGTACGCCCT: the binding signal with RELARELA (p65 homodimer) is -0.311 z-score; with p50p50 homodimer, -1.79 z-score; with p52p52 homodimer, -0.678 z-score; in assay [1] it was -0.914 z-score; in [2], -0.662 z-score; in the assay with RELB subunit;p50 subunit it was -0.89 z-score. Further, the results for the binding signal (with RELB subunit;p52 subunit; in [3]; in [4]) were -0.84 z-score, -1.25 z-score and -0.761 z-score, respectively.
As to GGAGTCACCCT, the binding signal in the assay with RELARELA (p65 homodimer) was -0.674 z-score; with p50p50 homodimer, -0.676 z-score; with p52p52 homodimer it was -0.345 z-score; in assay [1], -0.224 z-score; in [2] it was -0.5 z-score; in the assay with RELB subunit;p50 subunit, -0.378 z-score. In addition, the binding signal with RELB subunit;p52 subunit was -0.661 z-score; in assay [3] it was -0.396 z-score; in [4], -0.585 z-score.
Consider CGGGAGCTCCC, for which the binding signal with RELARELA (p65 homodimer) was found to be 0.73 z-score; with p50p50 homodimer, 0.136 z-score; with p52p52 homodimer, 0.135 z-score; in assay [1], 0.408 z-score; in assay [2] it was 0.0305 z-score; in the assay with RELB subunit;p50 subunit it was 0.0766 z-score. The binding signal was -0.106 z-score in the assay with RELB subunit;p52 subunit, -0.102 z-score in assay [3] and 0.192 z-score in assay [4].
For the sequence AGAGACACCCC, the binding signal is -0.871 z-score in the assay with RELARELA (p65 homodimer); -0.237 z-score with p50p50 homodimer; -0.229 z-score with p52p52 homodimer; -0.459 z-score in assay [1]; -0.359 z-score in [2]; -0.257 z-score with RELB subunit;p50 subunit. For the same sequence, the binding signal with RELB subunit;p52 subunit is 0.00668 z-score; in assay [3], -0.227 z-score; in [4], -0.484 z-score.
Regarding GAAGAAGCCCT, the binding signal in the assay with RELARELA (p65 homodimer) was -0.988 z-score; with p50p50 homodimer, -1.65 z-score; with p52p52 homodimer, -0.651 z-score; in assay [1], -0.934 z-score; in assay [2], -0.868 z-score; with RELB subunit;p50 subunit, -1.04 z-score. The results for the binding signal (with RELB subunit;p52 subunit; in assay [3]; in assay [4]) were -0.801 z-score, -1.08 z-score and -0.998 z-score, respectively.
As to GAGAAGATCCC, the binding signal is -0.164 z-score with RELARELA (p65 homodimer); -0.0695 z-score in the assay with p50p50 homodimer; -0.271 z-score with p52p52 homodimer; -0.131 z-score in assay [1]; -0.161 z-score in [2]; -0.259 z-score with RELB subunit;p50 subunit. Further, the binding signal is -0.387 z-score in the assay with RELB subunit;p52 subunit, -0.311 z-score in assay [3] and -0.307 z-score in [4].
For the sequence AGGAAGCCCCC, the binding signal with RELARELA (p65 homodimer) came out at 0.317 z-score; with p50p50 homodimer it was 1.14 z-score; with p52p52 homodimer, 1.3 z-score; in [1] it was 1.61 z-score; in assay [2], 1.31 z-score; with RELB subunit;p50 subunit it was 1.03 z-score. The binding signal in the assay with RELB subunit;p52 subunit came out at 1.07 z-score; in assay [3] it was 1.09 z-score; in assay [4] it was 1.7 z-score.
As for GGATGCATCCC, the binding signal with RELARELA (p65 homodimer) was -0.168 z-score; with p50p50 homodimer, -0.953 z-score; with p52p52 homodimer, -0.436 z-score; in assay [1] it was -0.723 z-score; in assay [2] it was -0.685 z-score; with RELB subunit;p50 subunit it was -0.7 z-score. Besides, the binding signal with RELB subunit;p52 subunit is -0.821 z-score; in assay [3] it was -1.05 z-score; in assay [4], -0.672 z-score.
In the case of AAGTGCCTCCC, the binding signal was -0.0547 z-score with RELARELA (p65 homodimer); -1.21 z-score with p50p50 homodimer; -0.495 z-score with p52p52 homodimer; -0.501 z-score in assay [1]; -0.793 z-score in assay [2]; -0.787 z-score with RELB subunit;p50 subunit. In addition, the binding signal with RELB subunit;p52 subunit is -0.731 z-score; in [3] it was -1.1 z-score; in assay [4] it was -0.788 z-score.
With GGAGTAATCCC, the binding signal with RELARELA (p65 homodimer) was 0.396 z-score; with p50p50 homodimer, -0.279 z-score; in the assay with p52p52 homodimer it was 0.000216 z-score; in [1], -0.0898 z-score; in [2] it was -0.103 z-score; in the assay with RELB subunit;p50 subunit, -0.277 z-score. Besides, the binding signal was -0.368 z-score with RELB subunit;p52 subunit, 0.0858 z-score in assay [3] and 0.0188 z-score in assay [4].
On to CGGATAATCCT, for which the binding signal is 0.536 z-score with RELARELA (p65 homodimer); -1.31 z-score with p50p50 homodimer; -0.659 z-score with p52p52 homodimer; -1.04 z-score in assay [1]; -0.831 z-score in assay [2]; -1.02 z-score with RELB subunit;p50 subunit. Besides, the binding signal with RELB subunit;p52 subunit was -1.08 z-score; in [3] it was -0.945 z-score; in [4] it was -0.765 z-score.
In the case of CGATGTGTCCC, the binding signal is 0.341 z-score with RELARELA (p65 homodimer); -0.155 z-score in the assay with p50p50 homodimer; 0.228 z-score in the assay with p52p52 homodimer; 0.0812 z-score in [1]; 0.0701 z-score in [2]; -0.0289 z-score in the assay with RELB subunit;p50 subunit. For the same sequence, the binding signal with RELB subunit;p52 subunit is 0.0454 z-score; in assay [3], 0.132 z-score; in assay [4] it was 0.074 z-score.
For the sequence CAAAGGCCCCC, the binding signal was -1.53 z-score in the assay with RELARELA (p65 homodimer); 0.336 z-score in the assay with p50p50 homodimer; 0.0392 z-score in the assay with p52p52 homodimer; 0.041 z-score in [1]; 0.0834 z-score in [2]; 0.123 z-score with RELB subunit;p50 subunit. The binding signal with RELB subunit;p52 subunit was 0.14 z-score; in [3], -0.0908 z-score; in assay [4], 0.0137 z-score.
Take AAGGATACCCC: the binding signal with RELARELA (p65 homodimer) is 0.0433 z-score; with p50p50 homodimer, 0.446 z-score; with p52p52 homodimer, 0.189 z-score; in [1] it was 0.436 z-score; in assay [2], 0.502 z-score; with RELB subunit;p50 subunit, 0.457 z-score. For the same sequence, the figures for the binding signal (with RELB subunit;p52 subunit; in assay [3]; in assay [4]) were 0.95 z-score, 0.507 z-score and 0.247 z-score, respectively.

The record behind these values is article PMC3218832.
